From PubChem
Rows were chosen to be rich in hits. Some 27% of all compounds tested hit in one or more screens of this group.
sEH inhibitor – inhibitors of human soluble epoxide hydrolase; P34913; recombinant human sEH enzymatic activity assay; inhibition, % at 2 µM; 91,000 compounds, 0.34% hits; in the data active = inhibition above about 80%
sEH activator – activators of human soluble epoxide hydrolase; purified human sEH enzymatic activity, activator screen; AID 717; 91,000 compounds, 0.04% hits; P34913; activation, % at 2 µM; in the data active = activation above about 37%
CYP2C9 inh – blocks human cytochrome P450 2C9. CYP2C9 Supersomes, luciferin-H conversion, luminescence. P11712. 96,000 compounds, 20% hits. inhibition, % at 5 µM. AID 777;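 active = blocking of liver enzyme CYP2C9 beyond about 50% at 5 µM, limit read from the data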
Target sequence (P11712 whole entry, looked up): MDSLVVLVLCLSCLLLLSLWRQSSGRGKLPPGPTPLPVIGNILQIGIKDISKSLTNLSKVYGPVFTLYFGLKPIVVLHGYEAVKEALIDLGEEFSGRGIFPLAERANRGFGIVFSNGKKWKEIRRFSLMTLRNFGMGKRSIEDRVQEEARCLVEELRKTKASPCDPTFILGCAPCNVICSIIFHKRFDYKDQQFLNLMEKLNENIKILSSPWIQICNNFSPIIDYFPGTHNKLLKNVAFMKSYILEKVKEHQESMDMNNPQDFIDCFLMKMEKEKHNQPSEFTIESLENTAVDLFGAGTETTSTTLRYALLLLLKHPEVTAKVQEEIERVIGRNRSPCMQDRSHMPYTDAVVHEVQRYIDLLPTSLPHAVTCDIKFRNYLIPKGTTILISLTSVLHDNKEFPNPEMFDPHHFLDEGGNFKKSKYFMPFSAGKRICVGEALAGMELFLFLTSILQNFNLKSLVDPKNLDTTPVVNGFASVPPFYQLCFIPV
CYP2C19 inh – inhibitors of human CYP2C19. CYP2C19 Supersomes, luciferin-H EGE luminescence, 30 min. inhibition, % at 5 µM. 96,000 compounds, 21% hits;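 active = CYP2C19 inhibition above a set limit at 5 µM in the primary screen, cut at about 50% in these data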
CYP2C19 activ – increases human CYP2C19 enzyme activity; recombinant CYP2C19, luciferin-H EGE luminescence; stronger effect = higher value; 0 = fully inhibited enzyme, 1 = untreated enzyme; activation factor at 5 µM; 96,000 tested, under 10 active; AID 1025;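 active = activation factor of at least 2 at 5 µM in the primary screen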
CYP2C9 activ – CYP2C9 (human) activation | recombinant CYP2C9, luciferin-H conversion, luminescence; stronger effect = higher value; factor 1 = untreated enzyme, 0 = blocked | P11712 | 96,000 compounds, 1.4% hits | AID 1024 | activation factor at 5 µM;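 active = activation factor of 2 or more for CYP2C9 at a 5 µM dose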
Hits are given with their value.

`COc1ccccc1S(=O)(=O)Cc1ccc(C(=O)NC2CCCCC2)o1` gave sEH inhibitor inactive, sEH activator inactive, CYP2C9 inh inactive, CYP2C19 inh inactive, CYP2C19 activ inactive and CYP2C9 activ inactive.
For CCCN1Cc2cccc(C(=O)NCc3cccs3)c2C1=O the results were sEH inhibitor inactive, sEH activator inactive, CYP2C9 inh 52.0, CYP2C19 inh 73.3, CYP2C19 activ inactive and CYP2C9 activ inactive.
For CC(=O)CCc1c(C)c2cc(C)ccc2[nH]c1=O the results were sEH inhibitor inactive, sEH activator inactive, CYP2C9 inh inactive, CYP2C19 inh inactive, CYP2C19 activ inactive and CYP2C9 activ inactive.
Screening O=C(NCC(c1cccnc1)N1CCN(c2ccccc2)CC1)OCc1ccccc1 (stereo not given) returned sEH inhibitor inactive and sEH activator inactive.
For CCOc1ncccc1C(=O)OCC(=O)NCCc1ccccc1 the results were sEH inhibitor inactive, sEH activator inactive, CYP2C9 inh inactive, CYP2C19 inh 68, CYP2C19 activ inactive and CYP2C9 activ inactive.
Screening Cc1c(O)ccc(/C(Cc2ccc3ccccc3n2)=N\O)c1O returned CYP2C9 inh 88, CYP2C19 inh 66, CYP2C19 activ inactive and CYP2C9 activ inactive.
Cc1noc(C)c1CS(=O)(=O)c1ccc(Br)cc1 was read as sEH inhibitor inactive, sEH activator inactive, CYP2C9 inh inactive, CYP2C19 inh 98, CYP2C19 activ inactive and CYP2C9 activ inactive.
CC(C)NC(=O)Cn1cnc2c1c(=O)n(C)c(=O)n2C was read as sEH inhibitor inactive, sEH activator inactive, CYP2C9 inh inactive, CYP2C19 inh inactive, CYP2C19 activ inactive and CYP2C9 activ inactive.
Screening Cc1ccc2oc(-c3cccc(NC(=O)Cc4cccs4)c3)nc2c1 returned sEH inhibitor inactive, sEH activator inactive, CYP2C9 inh 84, CYP2C19 inh inactive, CYP2C19 activ inactive and CYP2C9 activ inactive.
O=C(O)CCCNC(=O)OCc1ccccc1 was read as sEH inhibitor inactive, sEH activator inactive, CYP2C9 inh inactive, CYP2C19 inh inactive, CYP2C19 activ inactive and CYP2C9 activ inactive.
Screening Cn1cnnc1SCC(=O)NC(=O)NC1CCCC1 returned CYP2C9 inh inactive, CYP2C19 inh inactive, CYP2C19 activ inactive and CYP2C9 activ inactive.
For COCC(=O)Nc1nc(-c2ccccc2)ns1 the results were sEH inhibitor inactive and sEH activator inactive.
COc1ccc(NC(=O)NCc2cccn2C)c(OC)c1 was read as sEH inhibitor inactive, sEH activator inactive, CYP2C9 inh inactive, CYP2C19 inh 62, CYP2C19 activ inactive and CYP2C9 activ inactive.
Screening CCN(C(=O)Cc1ccc(Br)cc1)C1CCCCC1 returned sEH inhibitor inactive, sEH activator inactive, CYP2C9 inh inactive, CYP2C19 inh inactive, CYP2C19 activ inactive and CYP2C9 activ inactive.
Screening Cc1ccn2c(NCc3ccc4c(c3)OCO4)c(-c3ccc(O)cc3)nc2c1 returned sEH inhibitor inactive, sEH activator inactive, CYP2C9 inh inactive, CYP2C19 inh inactive, CYP2C19 activ inactive and CYP2C9 activ inactive.
`Cc1cc(Cl)c(S(=O)(=O)Nc2ccc(Cl)cn2)cc1OCC(N)=O` gave sEH inhibitor inactive and sEH activator inactive.
Screening COc1cc(-c2nnn(CC(=O)NC3CCS(=O)(=O)C3)n2)ccc1OCc1ccccc1 (stereo not given) returned sEH inhibitor inactive, sEH activator inactive, CYP2C9 inh 69, CYP2C19 inh 52, CYP2C19 activ inactive and CYP2C9 activ inactive.
For CC(OC(=O)c1cccs1)C(=O)NCc1ccccc1 (stereo not given) the results were sEH inhibitor inactive, sEH activator inactive, CYP2C9 inh 76.7, CYP2C19 inh 98.3, CYP2C19 activ inactive and CYP2C9 activ inactive.
`Cc1cccc(C(CC(=O)O)n2cccc2)c1` (stereo not given) gave sEH inhibitor inactive, sEH activator inactive, CYP2C9 inh 76, CYP2C19 inh inactive, CYP2C19 activ inactive and CYP2C9 activ inactive.
For Cc1ccc(C)c2[nH]c(=O)c(CCNS(=O)(=O)c3ccccc3)cc12 the results were sEH inhibitor inactive, sEH activator inactive, CYP2C9 inh 61, CYP2C19 inh 76, CYP2C19 activ inactive and CYP2C9 activ inactive.
Screening FC(F)(F)c1cnc2c(-c3ccc(Cl)cc3Cl)noc2c1 returned sEH inhibitor inactive, sEH activator inactive, CYP2C9 inh inactive, CYP2C19 inh inactive, CYP2C19 activ inactive and CYP2C9 activ inactive.
`CC(=O)c1ccc(NC2=C(N3CCOCC3)C(=O)c3ccccc3C2=O)cc1` gave sEH inhibitor inactive, sEH activator inactive, CYP2C9 inh inactive, CYP2C19 inh 61.1, CYP2C19 activ inactive and CYP2C9 activ inactive.
COc1cccc(CNc2ncnc3cc(OC)c(OC)cc23)c1 was read as sEH inhibitor inactive, sEH activator inactive, CYP2C9 inh inactive, CYP2C19 inh inactive, CYP2C19 activ inactive and CYP2C9 activ inactive.
For CC(=C\C(=O)O)/C(=C/c1ccccc1)C(=O)O the results were sEH inhibitor inactive, sEH activator inactive, CYP2C9 inh inactive, CYP2C19 inh inactive, CYP2C19 activ inactive and CYP2C9 activ inactive.
`CCCCn1c(Oc2ccc(C(=O)OC)cc2)nc2c1c(=O)n(C)c(=O)n2C` gave CYP2C9 inh inactive, CYP2C19 inh inactive, CYP2C19 activ inactive and CYP2C9 activ inactive.
Screening O=C(Nc1sc2c(c1C(=O)NC1CC1)CCCCCC2)c1ccco1 returned sEH inhibitor inactive, sEH activator inactive, CYP2C9 inh inactive, CYP2C19 inh inactive, CYP2C19 activ inactive and CYP2C9 activ inactive.
Screening Cc1cccc(-n2nnnc2SCC(=O)c2cc(C)n(Cc3ccco3)c2C)c1 returned sEH inhibitor inactive, sEH activator inactive, CYP2C9 inh inactive, CYP2C19 inh inactive, CYP2C19 activ inactive and CYP2C9 activ 2.6.
Cn1nc(-c2ccc(C(=O)N3CCN(Cc4ccccc4)CC3)cc2)c2ccccc2c1=O was read as sEH inhibitor inactive, sEH activator inactive, CYP2C9 inh 73, CYP2C19 inh 69, CYP2C19 activ inactive and CYP2C9 activ inactive.
`CC(C)OC(=O)CSc1nnc(-c2cnccn2)n1-c1ccccc1` gave sEH inhibitor inactive and sEH activator inactive.
`CCOC(=O)COc1c(OC)cc(Cl)cc1C1Nc2ccccc2C(=O)N1c1cccc(C)c1` (stereo not given) gave sEH inhibitor inactive, sEH activator inactive, CYP2C9 inh 94.7, CYP2C19 inh 94.6, CYP2C19 activ inactive and CYP2C9 activ inactive.
Screening CCCS(=O)(=O)N1CCN(C(=O)CCC2CCCC2)CC1 returned sEH inhibitor inactive, sEH activator inactive, CYP2C9 inh inactive, CYP2C19 inh inactive, CYP2C19 activ inactive and CYP2C9 activ inactive.
`CCOc1cc(CNCCO)cc(Br)c1OCc1ccc(Cl)cc1` gave sEH inhibitor inactive, sEH activator inactive, CYP2C9 inh inactive, CYP2C19 inh 77.7, CYP2C19 activ inactive and CYP2C9 activ inactive.
